PAFAH1B3 FP inh: PAFAH1B3 enzyme inhibitors, primary screen, biochemical, fluorescence polarization, human | Platelet-activating factor acetylhydrolase IB subunit alpha1 (Homo sapiens), Q15102 | recombinant PAFAH1B3, FP-rhodamine probe | inhibition, % at 3.39 µM | 340,000 tested, 0.28% active | AID 492972, 2010;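 active = inhibition above the screen-wide average of all tested compounds plus 3 SD, cut at about 25% in these data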;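 note: 0% = enzyme with DMSO only and 100% = wells lacking PAFAH1B3 protein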
Target sequence (Q15102 whole entry, looked up): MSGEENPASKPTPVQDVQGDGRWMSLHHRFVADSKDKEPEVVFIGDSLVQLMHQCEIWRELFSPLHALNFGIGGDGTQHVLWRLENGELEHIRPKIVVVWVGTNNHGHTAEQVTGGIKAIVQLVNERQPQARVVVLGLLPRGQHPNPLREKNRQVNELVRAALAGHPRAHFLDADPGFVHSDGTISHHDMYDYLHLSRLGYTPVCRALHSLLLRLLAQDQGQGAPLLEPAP
PME-1 inh: PME-1 inhibitors via competitive probe labeling, primary screen, biochemical, fluorescence polarization, FP-Rh probe, HTS. recombinant PME-1. inhibition, % at 5.9 µM. 320,000 tested, 0.53% active;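 active = inhibition above the campaign mean of all compounds plus 3 SD, cut at about 26% in these data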;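 note: competitive labeling of PME-1 active site by serine hydrolase directed probe; 0% = PME-1 with DMSO and 100% = wells lacking PME-1 enzyme; inhibitors block probe labeling so polarization falls and inhibition rises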
Target sequence (Q9Y570 whole entry, looked up): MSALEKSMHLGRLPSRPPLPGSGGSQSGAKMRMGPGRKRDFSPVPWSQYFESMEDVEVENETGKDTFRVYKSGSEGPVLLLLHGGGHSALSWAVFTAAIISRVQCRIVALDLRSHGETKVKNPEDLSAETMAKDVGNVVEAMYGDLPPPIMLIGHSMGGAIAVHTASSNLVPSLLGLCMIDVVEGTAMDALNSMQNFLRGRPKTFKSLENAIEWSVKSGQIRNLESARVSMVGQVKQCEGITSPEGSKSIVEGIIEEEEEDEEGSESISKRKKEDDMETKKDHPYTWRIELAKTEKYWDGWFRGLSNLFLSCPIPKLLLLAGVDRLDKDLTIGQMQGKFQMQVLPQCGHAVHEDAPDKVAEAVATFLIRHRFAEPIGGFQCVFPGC
PAFAH1B2 inh: PAFAH1B2 enzyme inhibitors, primary screen, biochemical, fluorescence polarization, human | Platelet-activating factor acetylhydrolase IB subunit alpha2 (Homo sapiens), P68402 | recombinant PAFAH1B2, FP-rhodamine activity probe | inhibition, % at 3.39 µM | 340,000 tested, 1.2% active;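 active = inhibition above the mean of all tested compounds plus 3 SD, cut at about 24% in these data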;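 note: 0% = enzyme with DMSO and 100% = wells lacking PAFAH1B2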
PAFAH2 FP inh: PAFAH2 enzyme inhibitors, primary screen, biochemical, fluorescence polarization, human; Platelet-activating factor acetylhydrolase 2, cytoplasmic (Homo sapiens), Q99487; recombinant PAFAH2, FP-rhodamine activity probe; inhibition, % at 3.39 µM; 340,000 tested, 0.99% active; AID 492956, 2010;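 active = inhibition above the mean over all tested compounds plus 3 SD, cut at about 30% in these data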;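 note: inhibitors block probe labeling of enzyme so polarization drops; 0% = enzyme with DMSO and 100% = wells lacking PAFAH2 protein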
pPAFAH inh: pPAFAH enzyme inhibitors, primary screen, biochemical, fluorescence polarization, human. Platelet-activating factor acetylhydrolase (Homo sapiens), Q13093. recombinant pPAFAH, FP-rhodamine probe fluorescence polarization. inhibition, % at 3.39 µM. 330,000 tested, 1.5% active. AID 463082, 2010;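 active = inhibition above the mean inhibition across the screen plus 3 SD, cut at about 25% in these data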;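 note: inhibitors block binding of the rhodamine activity-based probe so polarization drops; 0% = enzyme with DMSO and 100% = wells lacking pPAFAH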
Fam108B counter: mouse Fam108B serine hydrolase inhibitors, primary screen, counter-screen for RBBP9 inhibitor project, biochemical, fluorescence polarization; recombinant Fam108B, FP-Rh probe fluorescence polarization; inhibition, % at 9.51 µM; 300,000 tested, 0.33% active; AID 1947, 2009;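 active = inhibition above the screen mean inhibition plus 3 SD, computed separately per campaign, cut at about 18% in these data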;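 note: inhibitors lower polarization as less probe binds the enzyme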
Numbers without * were called inactive; · = no result shown. The list is not random: actives were taken first. Their share in the collection is about 2.8%.

SMILES	PAFAH1B3 FP inh	PME-1 inh	PAFAH1B2 inh	PAFAH2 FP inh	pPAFAH inh	Fam108B counter
COc1cc(/C=C2\CCc3c2nc2ccccc2c3C(=O)O)cc(OC)c1OC	11	-6	-1	18	32*	11
COc1ccccc1C/C(N)=N/OC(=O)COc1cccc(C)c1C	4	-3	7	-9	0	6
CC(=O)N1CCC(C(=O)Nc2ccc(S(=O)(=O)N3CCC(C)CC3)cc2)CC1	-2	0	29*	8	-1	4
Cc1cc(C)c(NC(=O)CCc2c(C)noc2C)c(C)c1	3	-3	4	4	1	·
Cc1ccc(S(=O)(=O)N2CCN(C(=O)c3ccccc3Cc3ccccc3)CC2)c(C)c1	-2	11	27*	-1	4	0
COc1ccc(OC)c(C2C3=C(CC(C)(C)CC3=O)Nc3nnnn32)c1 (centres undefined)	10	-1	-2	-1	29*	-1
O=C(COC(=O)Cc1cccc(C(F)(F)F)c1)Nc1ccc2c(c1)OCCO2	-4	0	2	0	12	1
CCCCc1n[nH]c(=S)n1Cc1ccc(Cl)cc1	5	-2	27*	1	3	1
CCO[C@@H]1OC(C(=O)NCc2ccccc2)=C[C@H](c2cn(C(C)=O)c3ccccc23)[C@H]1CCCO	-2	1	2	7	7	-2
COCCn1c(C)c(C)c(S(=O)(=O)c2ccccc2)c1N	41*	16	41*	59*	13	14
O=C(COC(=O)c1ccccc1Cl)Nc1cccnc1Cl	6	-1	-1	8	0	·
O=Cc1cc(N=Nc2cccc(C(=O)O)c2)ccc1O	4	1	4	-6	5	7
CCc1cccc2c(/C=N/NC(=O)c3cccc(S(=O)(=O)Nc4ccccc4Cl)c3)c[nH]c12	31*	19	26*	4	27*	13
CCC(Cc1ccccc1)NC(=O)c1ccc2nc(N3CCOCC3)sc2c1 (centres undefined)	7	-6	10	-3	-11	-1
O=C1N/C(=N/O)S/C1=C/c1cccc([N+](=O)[O-])c1	5	1	5	10	1	2
COc1cccc(-c2nc(-c3ccccc3)c(-c3ccccc3)[nH]2)c1OCC(=O)O	14	·	24*	22	·	·
O=C1NN(c2ccccc2)C(=O)/C1=C\c1cccc(OC(=O)c2cccs2)c1	7	9	19	27	14	4
Cc1cccc(C(=O)NCC(=O)NC(C)CCc2ccccc2)c1 (centres undefined)	13	3	3	1	2	-1
COC(=O)c1ccc(CNC(=O)COC(=O)CCC2CCCC2)cc1	-5	0	1	-1	25*	2
Cc1sc(N)nc1-c1ccc(Oc2ccccc2)cc1	6	4	5	7	7	5
COc1cc(CCC(=O)OCC(=O)Nc2ccc(C)cc2Br)cc(OC)c1OC	6	-2	-1	7	6	-1
Cc1cccc(N=Nc2ccc(O)c3ncccc23)c1	8	7	11	11	51*	9
O=C(c1ccccn1)N(Cc1cccs1)C1(C(=O)NC2CCCCC2)CCCCC1	7	1	6	-4	4	-2
Cc1ccc(CNC(=O)COC(=O)CCOc2ccc(C)cc2)cc1	-1	4	7	-6	27*	-1
O=C(c1ccco1)N1CCN(Cc2nnc(-c3cccc(Br)c3)o2)CC1	4	-9	4	1	-5	-4
SMILES	PAFAH1B3 FP inh	PME-1 inh	PAFAH1B2 inh	PAFAH2 FP inh	pPAFAH inh	Fam108B counter
CCN(CC)c1ccc(NC(=O)COC(=O)c2cccs2)cc1	9	5	6	26	12	0
COc1ccc(NC(=O)COC(=O)c2ccc3ccccc3n2)cc1	3	1	-2	6	18	·
O=C(NCCc1nnc2ccc(SCC(=O)N3CCCC3)nn12)c1ccc(F)cc1	4	4	4	7	0	4
O=C(C[C@H]1C/C=C\CC[C@H](Cc2ccc(F)cc2)C(=O)OC[C@H]2CCCN2C1=O)N[C@H](CO)Cc1ccccc1	6	·	7	8	9	·
Cc1occc1C(=O)O/N=C(\N)c1ccc(Cl)cc1	1	-5	34*	2	0	-1
Oc1ccc(N=Nc2ccc3c(c2)OCCO3)c2ncccc12	9	4	5	-2	28*	4
O=C(c1ccc(CS(=O)Cc2ccc(Cl)cc2)o1)N1CCN(c2ccc(F)cc2)CC1 (centres undefined)	3	2	11	1	30*	5
O=C(/C=C/c1ccccc1Cl)OCC(=O)c1ccc[nH]1	2	-7	-1	25	10	·
S=C(NCCc1ccc(Cl)cc1)NC1CCCC1	0	6	27*	0	6	4
N#C/C(=C\c1ccc(N2CCOCC2)o1)C(=O)NCC1CCCO1 (centres undefined)	6	1	3	5	-2	-1
CCc1ccc(CN2CCCC(C(=O)N3CCCCC3)C2)cc1 (centres undefined)	-2	3	0	-1	4	4
O=C(O)CN1C(=O)C2C3CC(C2C1=O)C1C(c2ccc(F)cc2)c2sc(=O)[nH]c2SC31 (centres undefined)	9	-3	54*	-2	3	-2
O=C(OCc1cccc(Cl)c1)c1cc([N+](=O)[O-])ccc1N1CCOCC1	2	5	6	3	6	1
Nc1ccc(CNC(=O)OCC2c3ccccc3-c3ccccc32)cc1	8	5	3	0	2	2
Cn1c(CNC(=O)c2ccc(Cl)cc2)nnc1SCC(=O)Nc1sc2c(c1C#N)CCCC2	3	3	26*	-1	4	-5
Cc1ccc(S(=O)(=O)c2ccc(Cl)cc2)cc1S(=O)(=O)N1CCN(C)CC1	4	8	26*	-1	6	5
CC(=O)c1c2c3c(c(Br)ccc3n(C)c1=O)C(=O)c1ccccc1-2	14	12	3	-4	29*	12
O=C1NCCOC(=O)[C@H](Cc2ccc(F)cc2)C/C=C\C[C@H]1CC(=O)N(CCO)Cc1ccccc1	4	·	30*	0	7	·

Screens (PubChem BioAssay)
